Consider 1 compound from PubChem BioAssay AID651707 (NMMLSC, 2012).

The whole screen tested about 2,300 compounds, of which about 170 (7.4%) were called active.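 Rule for the calls: active = over 5% cells positive for green fluorescent reporter, or over 2% positive for both it and APC stain; inactive = the rest, inconclusive results apart.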 Many of the other results were omitted from the sample, so actives are more common in it than they were.

The experiment in a line: intrinsic compound fluorescence in ER-HoxA9 progenitors, confirmation, artefact control for AML myeloid differentiation project, cell-based, flow cytometry, GFP/APC, Cherry Pick01 (AID 651707).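 Note: range taken on the double positive population between DMSO and positive control.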 The note with it: no estrogen, GFP autofluorescence flow cytometry, stronger effect = higher value.
Take `CC/C(=N\NC(=O)c1ccccc1O)c1c(O)n(Cc2ccccc2)c(=O)[nH]c1=O`: the fluorescence response was 5.1% (active).
